This passage reports binding signal results from article PMC12136788.

The full ranking holds about 24,000 sequences; the median of “enrichment r” is about 0.99, and the highest 2% start at about 3.7. Only a sample is shown.

T1: UNK ZnF1-3 (human, UniProt Q9C0B0 31-174)
T1 sequence: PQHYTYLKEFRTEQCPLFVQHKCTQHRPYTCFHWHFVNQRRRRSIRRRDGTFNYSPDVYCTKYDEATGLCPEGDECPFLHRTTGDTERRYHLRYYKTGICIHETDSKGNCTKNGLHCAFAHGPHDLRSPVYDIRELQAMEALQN

B1: chr12:96259795:96259796:+_ENSG00000139343_ENST00000266735|hu_hu|FALSE|FALSE (ssRNA)
RNA: GGGAGUUCUACAGUCCGACGAUCAAGGACAUUAUUACACCUUAUUAAAACUUCACCCAGAUGUCCAGACAAAGCUCCAUCUAUGUAUUCUUCUGUAUUUGCAAGCUGCAUGUUCAUGUAGCCAUCUACAGAUACCAGAUAGCCCAACAGAGGAUUGAGCAUCA
B2: 171526625_171526745_1071_3pUTR_ENSG00000117523_ENST00000495585|human|control|control (ssRNA)
RNA: GGGAGUUCUACAGUCCGACGAUCAGGUUAUAGCUGCAGCUGAAGUAGAGGCUGGAACUGAAGCUGAGACUGAGGCUGAGGCUGAAACUGGAGCUAAGGGUGAGGCUGGAACUGGAGCUGAGGUUGAGGCCAGAACUGGAGCUACAACAGAGGAUUGAGCAUCA
B3: chr13:108516651:108516652:-_ENSMUSG00000032846_ENSMUST00000105097|mus_hu|motif|central (ssRNA)
RNA: GGGAGUUCUACAGUCCGACGAUCAUCAUGCGCCAUUAAGAAGGUCUCUCGGGCUUUGCUGAGGAACUCUAUAAACUCACGGUAGUGCCGAGGACUGAUGUGUGUGAGCCGUGAGUGCGUUGUGUUGAUGUAGGCCCCGAUCGUCAACAGAGGAUUGAGCAUCA
B4: 138058577_138059462_3783_3pUTR_ENSMUSG00000041642_ENSMUST00000075164|mouse|control|control (ssRNA)
RNA: GGGAGUUCUACAGUCCGACGAUCGGCCAGGGACUUGGUGAUGUUCUUGGUAGAGCUGUCCAAUGGGGGUCCUAGGCACUCCGCAGACACGGCCUUCAUCUGUGCGGAUAGCUUGGGCUCACCCUUGAACUUGAAGUCAUCGUGCAACAGAGGAUUGAGCAUCA
B5: chr12:39756943:39756944:-_ENSG00000139116_ENST00000544797|hu_mus|hu_hu_hu_mus_False|28_38 (ssRNA)
RNA: GGGAGUUCUACAGUCCGACGAUCGGUUUGGCUGUUACCCCCAAGGGAAUCCUGCAAGAGUCUUGUCAGCUUAGAGUCUCUGUAAGGGACAUGGGUGGCCCUCUUGCUCUUGUCUCCCAAGGCGCUGAUUACAUUCCCAAGAGCCAACAGAGGAUUGAGCAUCA
B6: chr2:73467608:73467609:+_ENSG00000135624_ENST00000258091|hu_mus|FALSE|FALSE (ssRNA)
RNA: GGGAGUUCUACAGUCCGACGAUCAUCCUGGGACUUGGCUAUGUCCACUAAAGUCUUUGCUGCAGGAUGGACAACAUCGAGGAGUUUCAGAAUUGUGGCCCCAUCAUUAGAUAUUGUUGCUUUGCCUCGGCCAUCCACAAUAAGCAACAGAGGAUUGAGCAUCA
B7: chr2:160604994:160604995:+_ENSG00000136536_ENST00000409591|hu_mus|motif|central (ssRNA)
RNA: GGGAGUUCUACAGUCCGACGAUCUCUUGAAGACUCAUCCCUUCCCUCUCGCCUCCUUCUCGAGAACAAAGGUGUGCAUCGGUUUCGGAGUGAAGAAGACAACCAUGGUCCUGAAUUUCUACCUUCUGAUUCUUGGUUAAAAUUCAACAGAGGAUUGAGCAUCA
B8: chr11:64571133:64571134:-_ENSG00000133895_ENST00000312049|hu_hu|motif|central (ssRNA)
RNA: GGGAGUUCUACAGUCCGACGAUCCUGAAAAAUAAAUCUAUGUACAAAACAGGAAGAGAUCAGGCUCUUGUCACCCACUCCGGACCCUCUGCAGAUUUCCUCCGGGAUGCUCCGAGAUGGGCUGGACCUCUGGGAGGUUCCCAGCAACAGAGGAUUGAGCAUCA
B9: chr10:93459826:93459827:-_ENSMUSG00000036099_ENSMUST00000119818|mus_mus|motif|central (ssRNA)
RNA: GGGAGUUCUACAGUCCGACGAUCUCCCCACACCAGCCAGGAGGACACAAUCCAGCACGUGGGAAACAUGAUGAGCAAACGGAUGAAGGCAAACAGCAGCGAGACAUCCCAAGUGUUCGGGGUUGCCAGGGAGCAGAGCGUUGGCAACAGAGGAUUGAGCAUCA
B10: chr9:95013113:95013114:-_ENSG00000196305_ENST00000443024|hu_hu|hu_hu_hu_mus_False|1_48 (ssRNA)
RNA: GGGAGUUCUACAGUCCGACGAUCCUCAGUCAGAAAGGGCGUGUAAGGGGCCAUCAGUCUGCACAGAGAAAGCAGGACACUGAACAGGGUUUCUAGGGCCAUGACACAGUCUUCCACCCCACUCUCACCCUUUAACCUUCUGCGCAACAGAGGAUUGAGCAUCA
B11: chr16:75661828:75661829:-_ENSG00000065427_ENST00000302445|hu_hu|FALSE|FALSE (ssRNA)
RNA: GGGAGUUCUACAGUCCGACGAUCUAUUAUUUUCUAGACAGAAGUGCCAACUGUUGUGCUUUCCAGUGUAUCAGUGGUUGCUACAUUCUCCUUCUUGUCUUCGGGUUUCAUGGCAGGAAACAGAAGUACUUCCUUGAUGUUGUUCAACAGAGGAUUGAGCAUCA
B12: chr11:29608675:29608676:+_ENSMUSG00000020458_ENSMUST00000102843|mus_mus|motif|central (ssRNA)
RNA: GGGAGUUCUACAGUCCGACGAUCCUCUGUAUCAGAAGGAAGUUUUUCCUCUGCUUCUUUCGUAAGUACUUUGGGUUUAACGGUGUUGCCCAUUUCUAUUUGAGAUUCCAAAGCAGAAACAUUUGGAAGCAAUAAGGGCACCUUCAACAGAGGAUUGAGCAUCA
B13: 136535675_136535795_2550_CDS_ENSMUSG00000030213_ENSMUST00000032335|mouse|control|control (ssRNA)
RNA: GGGAGUUCUACAGUCCGACGAUCCUGAGGCUGAGAGGUCACGGCAACGGGCACAUGCAGGAUCACUGGCAAGGGCUGCAGAGAGAUUGUAGGCUGAGGGGUCCCACUAGGCACCUGAGUAGUGGCAACUACGGUGGCUGUGCUCAACAGAGGAUUGAGCAUCA
B14: chr7:102952668:102952669:+_ENSG00000105819_ENST00000453466|hu_hu|motif|central (ssRNA)
RNA: GGGAGUUCUACAGUCCGACGAUCCUGUUUAAAAUCUGGUAGUUGCUUAAUGGGACCAACAGCAGCAAUAGCUGGACUCCGGUUAUAAAUGUAUUUGGUACAUACUUCUCGAAUUGUCUCAGCAUUCACAGCAUCAAUUCUUGCCAACAGAGGAUUGAGCAUCA
B15: chr2:120799606:120799607:+_ENSG00000115109_ENST00000263713|hu_hu|motif|central (ssRNA)
RNA: GGGAGUUCUACAGUCCGACGAUCGUACAUAAUCUGAUCAAACAACUCUUGUCCUUUGGCUUUUUUUGGCAAGUCCACACGGACAUCAGUACCAUCCAGAAGGGACACCCGACACGUGAUGAUGGACUUAGAAUCUCCAGCUGCCAACAGAGGAUUGAGCAUCA

This experiment concerns the target T1, UNK ZnF1-3. Briefly: nsRBNS (natural sequence RNA bind-n-seq); RBNS binding buffer (assumed for nsRBNS): 25 mM Tris pH 7.5, 150 mM KCl, 3 mM MgCl2, 0.01% Triton X-100, 500 ug/ml BSA, 20 U/ml SUPERase-In, 4 C; UNK is unkempt and MSI1 is Musashi-1; names of the RNAs are library labels; protein concentration not given here; high values mean tight binding.
B1 came in with a binding signal of 0.574 enrichment R.

The molecule B2 registered a binding signal of 2.07 enrichment R.

The molecule B3 displayed a binding signal of 0.756 enrichment R.

Turning to B4, the binding signal amounted to 0.657 enrichment R.

Take B5: the binding signal was determined as 0.802 enrichment R.

B6: the binding signal was 0.992 enrichment R.

Turning to B7, the binding signal came out at 0.976 enrichment R.

Regarding B8, the binding signal was 0.877 enrichment R.

In the case of B9, the binding signal was 2.05 enrichment R.

Consider B10, for which the binding signal amounted to 0.937 enrichment R.

Regarding B11, the binding signal worked out at 0.567 enrichment R.

The molecule B12 yielded a binding signal of 0.539 enrichment R.

Turning to B13, the binding signal was found to be 1.73 enrichment R.

The molecule B14 showed a binding signal of 1.15 enrichment R.

The molecule B15 gave a binding signal of 0.976 enrichment R.
